# From PubChem
# Only some compounds are listed: those with a hit (about 3.4% of all), similar ones and a draw of the others.
# MEKK3 PB1 HTS: modulators of MEKK3-MEK5 PB1 binding, primary screen, biochemical, wildtype MEKK3, multiplex bead flow cytometry, Alexa488-MEK5; bead-based flow cytometry, Alexa488-MEK5 binding to MEKK3; actives lie on both sides; 0 = blocked by unlabeled MEK5, 100 = vehicle; 1.4% of 290,000 active; binding response (% of control), % at 10 µM; Mitogen-activated protein kinase kinase kinase 3 (Homo sapiens), Q99759;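 active means binding response more than 3 SD above or below the average of its plate-row segment, actives on both sides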;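 further: Alexa488 bead fluorescence after subtracting the streptavidin-only scavenger bead signal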
# NTR1 ag: agonists of human NTR1, primary screen, imaging, U2OS cells, beta-arrestin-GFP, high content. Neurotensin receptor type 1 (Homo sapiens), P30989. NTR1-U2OS beta-arrestin-GFP spot imaging, agonist mode. activation, % at 20 µM. 0.17% of 330,000 active. AID 493036, 2011;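 active means activation at or above 40% of the spot to cytoplasm intensity ratio, with at least 20 cells analyzed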;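 further: 0% = DMSO without peptide and 100% = 100 nM NTR1 peptide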
# TMEM16A act: TMEM16A chloride channel activators or potentiators, primary screen, cell-based, HTS. HEK293 TMEM16A/YFP-H148Q/I152L, iodide quench fluorescence; active compounds read low. Anoctamin-1 (Mus musculus), Q8BHY3. AID 623877, 2012. B-score at 10 µM. 0.3% of 340,000 active;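 active means fluorescence-ratio B-score plate-corrected deviation score at least 3 library SD below zero, with starting fluorescence score within 5 deviations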;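 further: channel opened by trigger with iodide after compound preincubation; score built on the fluorescence ratio of max minus min over baseline; more negative score means more quench and so TMEM16A activation or potentiation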
# MEKK2wt PB1 HTS: modulators of MEK5 binding to wildtype MEKK2, primary screen, biochemical, multiplex bead flow cytometry, Alexa488-MEK5. Mitogen-activated protein kinase kinase kinase 2 (Homo sapiens), Q9Y2U5. Alexa488-MEK5 binding to MEKK2 WT; actives lie on both sides. binding response (% of control), % at 10 µM. 1.1% of 290,000 active; in the data active means binding response below about 67% or above about 130%
# MEKK2 mut-MEK5: MEK5 binding signal on mutant MEKK2 PB1, primary screen, biochemical, multiplex bead flow cytometry, Alexa488-MEK5; Alexa488-MEK5 binding to MEKK2 mutant; 0.35% of 290,000 active; percent response, % at 10 µM; in the data active means percent response above about 24%, passing the limit was not always enough
# TMEM16A inh: TMEM16A chloride channel inhibitors, primary screen, cell-based, HTS; Anoctamin-1 (Mus musculus), Q8BHY3; HEK293 TMEM16A/YFP iodide influx fluorescence, ionomycin; normalized B-score (activity score, 25-100; higher = stronger inhibition) at 10 µM; 1.2% of 310,000 active; AID 588511, 2011;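 active means ratio plate-corrected score three or more library SD toward inhibition, starting fluorescence score within five deviations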;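 further: score derived from kinetic fluorescence span divided by baseline fluorescence per well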
# TMEM16A reconf: TMEM16A chloride channel inhibitors, confirmation, cell-based, re-confirmation; shares compounds with TMEM16A inh; HEK293 TMEM16A/YFP-H148Q, iodide quench fluorescence; ionomycin added to raise cell calcium; inhibition, % at 10 µM; 39% of 2,300 active;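 active means mean duplicate percent inhibition, scaled so buffer wells are 0 and the reference blocker 100, over three buffer SD above buffer mean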
# HEK293 Ca mobil: calcium mobilization in TMEM16A/YFP HEK293 cells, confirmation, counter-screen for TMEM16A inhibitor project | calcium response (% of ionomycin), % at 10 µM | AID 652231, 2013 | 2% of 2,300 active | shares compounds with TMEM16A inh | Fluo4 calcium mobilization;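 active means duplicate-averaged calcium signal over 20% of the ionomycin maximum, relative to buffer baseline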;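 further: each well's signal is peak minus trough fluorescence divided by its pre-addition baseline; 0% = buffer wells and 100% = ionomycin wells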
# Parental YFP cnt: iodide YFP quench changes in parental YFP-HEK293, counter-screen for TMEM16A inhibitor project, cell-based. shares compounds with TMEM16A inh. AID 652233, 2013. 2,300 tested, under 10 active. YFP ratio F(max-min)/F0 at 10 µM. ionomycin;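 active means yellow fluorescent protein signal ratio exceeding the buffer control mean by over 5 SD of those controls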;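 further: ratio is mean of duplicate wells from kinetic YFP trace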
# ClC-1 rat inh: ClC-1 chloride channel inhibition, selectivity assay for TMEM16A inhibitor project, cell-based, voltage-dependent ClC-1; ratio percent, % at 10 µM; CHO ClC-1-YFP, iodide influx fluorescence quench; iodide control reads 0, buffer control 100; shares compounds with TMEM16A inh; 2,300 tested, under 10 active;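 active means duplicate-mean ratio percent above the mean of iodide-only control wells, which defines zero, plus 5 of their SD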;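 further: higher percent means stronger block of ClC-1 iodide influx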
# An asterisk follows results filed as active; i = inactive; nt = not tested or not shown.
SMILES,MEKK3 PB1 HTS,NTR1 ag,TMEM16A act,MEKK2wt PB1 HTS,MEKK2 mut-MEK5,TMEM16A inh,TMEM16A reconf,HEK293 Ca mobil,Parental YFP cnt,ClC-1 rat inh
Cc1oc(-c2ccc(Cl)cc2)nc1CN1CCCC(C(=O)N2CCN(C(=O)c3ccco3)CC2)C1 (stereo unspecified),105.0,-2.0,i,112.0,6.0,25*,18.5%*,i,-0.985,-7.5
C=CCNC(=O)c1oc2ccc(S(=O)(=O)N(CC)CC)cc2c1C,101.0,0.6,i,110.0,10.0,25*,i,i,-1.02,-6.0
COc1ccc(OC2C(=O)N(Cc3ccc4c(c3)OCO4)C2c2cccs2)cc1 (stereo unspecified),110.0,6.1,i,107.0,3.0,100*,28.0%*,i,-0.876,-4.0
Clc1ccc(OCCSCc2nc3ccccc3[nH]2)cc1,105.0,1.3,i,103.0,5.0,100*,20.5%*,i,-1.17,-4.5
CCOc1ccccc1NC(=O)CN1C(=O)CSC(C)C1=O (stereo unspecified),98.0,0.2,i,94.0,1.0,i,nt,nt,nt,nt
Cc1ccc(S(=O)(=O)N(C)c2ccc(OCC(=O)Nc3nc4c(ccc5ccccc54)s3)cc2)cc1,103.0,0.5,i,99.0,-2.0,i,nt,nt,nt,nt
Cc1ccc(NS(=O)(=O)c2ccc(C(=O)N3CC(C)CC(C)C3)cc2)cc1 (stereo unspecified),nt,11.3,-17.3*,nt,nt,100*,79.5%*,40.0%*,-1.06,-7.0
O=C(NCc1ccccc1)c1cc2nc(C3CC3)cc(C(F)(F)F)n2n1,98.0,0.8,i,97.0,-8.0,100*,i,i,-1.17,-14.0
CCCC1CCc2c(sc(N)c2C(N)=O)C1 (stereo unspecified),102.0,1.0,i,100.0,4.0,i,nt,nt,nt,nt
CN(Cc1ccccc1)C(=O)N1CCOCC1,98.0,-0.4,i,97.0,-4.0,i,nt,nt,nt,nt
CCCCOC(=O)Cn1c(=O)n(CC(=O)OCCCC)c2ccccc21,101.0,0.9,i,98.0,2.0,i,nt,nt,nt,nt
O=C(Nc1ccc(NC(=O)c2ccccc2Cl)nc1)c1ccco1,101.0,0.4,i,99.0,0.0,i,nt,nt,nt,nt
COc1ccc(C)cc1NC(=O)CSc1nnc(COc2ccc(C)cc2)n1Cc1ccco1,105.0,4.4,i,102.0,3.0,25*,i,i,-1.15,-14.0
Oc1ccccc1C1=NN(c2ccccc2)C(c2ccc(F)cc2)C1 (stereo unspecified),96.0,4.0,nt,98.0,3.0,i,nt,nt,nt,nt
CCOC(=O)C1CCN(C(=O)N(CC)CC)CC1,101.0,1.4,i,99.0,1.0,i,nt,nt,nt,nt
